Measured values taken from PubChem BioAssay (EPA / NIEHS).
Active and inactive are the calls of the source. The calls were made as follows: active = hit-call score of the fitted dose curve at least 0.9, where 1 is the maximum; inactive = score below 0.9.

Tests used:
[1] = molecular target: CCAAT/enhancer-binding protein beta (Homo sapiens) (UniProt P17676); test: ATG_C_EBP_CIS: Attagene CIS-FACTORIAL HepG2 Assay for human CCAAT/Enhancer Binding Protein (C/EBP) beta (AID 2282927); settings: HepG2 Attagene cis-factorial transcription factor reporter; actives raise or lower the signal
CCAAT/enhancer-binding protein beta (Homo sapiens), sequence (P17676 whole entry, looked up): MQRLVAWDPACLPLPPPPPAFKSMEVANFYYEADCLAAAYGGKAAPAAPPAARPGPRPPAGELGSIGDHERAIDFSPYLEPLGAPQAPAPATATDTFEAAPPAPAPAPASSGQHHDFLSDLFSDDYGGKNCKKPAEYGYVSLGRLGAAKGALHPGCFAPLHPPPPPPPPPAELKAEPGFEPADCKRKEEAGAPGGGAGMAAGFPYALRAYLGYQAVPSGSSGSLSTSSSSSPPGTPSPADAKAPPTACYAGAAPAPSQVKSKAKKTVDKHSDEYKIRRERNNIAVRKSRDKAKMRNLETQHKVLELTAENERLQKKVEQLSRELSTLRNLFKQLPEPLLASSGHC
In short: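 Following a 24 h incubation with test chemical, transfected HepG2 cells yielded RNA whose reporter transcripts were quantified by RT-PCR and fluorescent capillary electrophoresis, with DMSO serving as baseline for bidirectional fitting.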

[2] = ATG_DR4_LXR_CIS: Attagene CIS-FACTORIAL HepG2 Assay for human Liver X Receptor (LXR), DR4 submotif (AID 2282929); settings: HepG2 Attagene DR4 cis-reporter, mRNA transcription; actives raise or lower the signal
In short: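 DR4 cis-reporter in HepG2, 24 h exposure. Detection: RT-PCR, 6-FAM labelling, CE fragment analysis. Endpoint fitted bidirectionally, DMSO = baseline.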

[3] = molecular target: Aryl hydrocarbon receptor (Homo sapiens) (UniProt P35869); test: ATG_Ahr_CIS: Attagene CIS-FACTORIAL HepG2 Assay for human Aryl Hydrocarbon Receptor (Ahr) (AID 2282930); settings: HepG2 AhR cis-factorial reporter transcription; actives raise or lower the signal
Aryl hydrocarbon receptor (Homo sapiens), sequence (P35869 whole entry, looked up): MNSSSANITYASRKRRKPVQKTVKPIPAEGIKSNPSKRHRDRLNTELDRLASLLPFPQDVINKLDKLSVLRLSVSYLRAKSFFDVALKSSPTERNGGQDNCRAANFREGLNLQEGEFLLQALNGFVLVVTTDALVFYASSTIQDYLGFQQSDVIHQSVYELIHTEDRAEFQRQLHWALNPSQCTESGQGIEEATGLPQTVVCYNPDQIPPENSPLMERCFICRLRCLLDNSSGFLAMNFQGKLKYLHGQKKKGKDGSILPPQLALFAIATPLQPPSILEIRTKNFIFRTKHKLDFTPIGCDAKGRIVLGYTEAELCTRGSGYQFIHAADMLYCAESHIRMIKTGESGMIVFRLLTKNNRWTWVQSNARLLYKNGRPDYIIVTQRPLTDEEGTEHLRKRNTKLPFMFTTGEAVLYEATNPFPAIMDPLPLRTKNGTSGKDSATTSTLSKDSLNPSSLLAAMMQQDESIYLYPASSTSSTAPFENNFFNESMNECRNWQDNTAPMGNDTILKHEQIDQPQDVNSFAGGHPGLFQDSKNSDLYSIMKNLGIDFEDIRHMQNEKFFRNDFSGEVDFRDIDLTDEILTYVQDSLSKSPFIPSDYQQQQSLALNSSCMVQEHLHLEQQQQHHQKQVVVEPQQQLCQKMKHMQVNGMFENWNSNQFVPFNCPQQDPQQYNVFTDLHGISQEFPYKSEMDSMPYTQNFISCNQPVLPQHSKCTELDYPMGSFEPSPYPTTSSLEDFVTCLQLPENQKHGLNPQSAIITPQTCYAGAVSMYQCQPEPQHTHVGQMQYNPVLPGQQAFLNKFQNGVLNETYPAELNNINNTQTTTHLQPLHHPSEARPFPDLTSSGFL
In short: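 Values derive from bidirectional fitting against DMSO negative control. Underlying signal: cis-element reporter mRNA in transiently transfected HepG2, harvested 24 h post-dose and measured by RT-PCR plus capillary electrophoresis.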

[4] = ATG_AP_1_CIS: Attagene CIS-FACTORIAL HepG2 Assay for human Activator Protein 1 (AP-1) (AID 2282931); settings: HepG2 Attagene cis-factorial AP-1 reporter mRNA; actives raise or lower the signal
In short: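 Cis-regulated reporter units transiently expressed in HepG2 report endogenous transcription-factor activity. Signal: reporter mRNA at 24 h, via RT-PCR and fluorescent capillary electrophoresis. Endpoint derived by bidirectional fitting, DMSO as negative control.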

[5] = ATG_AP_2_CIS: Attagene CIS-FACTORIAL HepG2 Assay for human Activator Protein 2 (AP-2) (AID 2282932); settings: HepG2 AP-2 cis-reporter, Attagene transcription factor profiling; actives raise or lower the signal
In short: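 HepG2 cells were transiently transfected with multiple cis-promoter reporter transcription units and dosed for 24 h. Reporter mRNA was measured by RT-PCR with capillary electrophoresis fluorescence; bidirectional fits relative to DMSO baseline.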

[6] = ATG_BRE_CIS: Attagene CIS-FACTORIAL HepG2 Assay for human Bone Morphogenetic Protein (BMP) Response Element (BRE) (AID 2282933); settings: HepG2 BMP response element reporter, Attagene transcription factor profiling; actives raise or lower the signal
In short: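 HepG2 cells transiently transfected with multiplexed cis-element reporter units were dosed with chemical for 24 h. Reporter mRNA was measured by RT-PCR with fluorescent labelling, HpaI digestion and capillary electrophoresis; bidirectional fitting relative to DMSO.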

[7] = molecular target: Transcription factor E2F1 (Homo sapiens) (UniProt Q01094); test: ATG_E2F_CIS: Attagene CIS-FACTORIAL HepG2 Assay for human E2F Transcription Factor 1 (AID 2282935); settings: HepG2 Attagene cis-reporter, E2F reporter RNA transcripts; actives raise or lower the signal
Transcription factor E2F1 (Homo sapiens), sequence (Q01094 whole entry, looked up): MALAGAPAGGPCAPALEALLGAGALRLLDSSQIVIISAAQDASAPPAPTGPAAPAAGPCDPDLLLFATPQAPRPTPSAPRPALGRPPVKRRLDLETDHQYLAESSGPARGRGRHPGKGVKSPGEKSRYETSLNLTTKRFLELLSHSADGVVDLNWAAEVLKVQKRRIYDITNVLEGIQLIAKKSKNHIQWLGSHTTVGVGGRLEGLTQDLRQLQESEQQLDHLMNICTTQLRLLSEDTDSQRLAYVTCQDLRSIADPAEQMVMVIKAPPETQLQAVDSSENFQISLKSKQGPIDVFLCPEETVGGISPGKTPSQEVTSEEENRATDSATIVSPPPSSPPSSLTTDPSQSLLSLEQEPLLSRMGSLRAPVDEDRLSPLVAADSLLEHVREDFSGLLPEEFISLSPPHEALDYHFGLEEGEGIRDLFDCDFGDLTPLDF
In short: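 HepG2 cells transiently transfected with multiplexed cis-element reporter units, dosed for 24 h. Reporter mRNA measured by RT-PCR, 6-FAM primer-extension labeling, HpaI digestion and capillary electrophoresis; bidirectional fit versus DMSO baseline.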

[8] = ATG_E_Box_CIS: Attagene CIS-FACTORIAL HepG2 Assay for human Enhancer Box (E-box) (AID 2282936); settings: HepG2 E-box cis-reporter transcription, actives raise or lower the signal
In short: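 HepG2 cells transiently transfected with multiplexed cis-element reporter units sensing endogenous transcription factor activity; 24 h compound exposure. Reporter mRNA measured by RT-PCR, 6-FAM primer extension, HpaI digestion and capillary electrophoresis; bidirectional fit versus DMSO.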

[9] = ATG_M_61_CIS: Attagene CIS-FACTORIAL HepG2 Assay for M61 Transcription Factor (Internal Marker) (AID 2282937); settings: HepG2 Attagene CIS-FACTORIAL M61 internal marker reporter; actives raise or lower the signal
In short: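 Background-control endpoint: HepG2 cells with cis-regulated reporter constructs, 24 h exposure, reporter mRNA detected via fluorescent primer extension and capillary electrophoresis; values from bidirectional fitting with DMSO baseline.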

[10] = ATG_EGR_CIS: Attagene CIS-FACTORIAL HepG2 Assay for human Early Growth Response 1 (EGR1) (AID 2282938); settings: HepG2 Attagene CIS-FACTORIAL EGR reporter mRNA; actives raise or lower the signal
In short: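 Endpoint derived by bidirectional fitting versus DMSO vehicle. Method: cis-promoter reporter units transfected into HepG2, 24 h dosing, RNA isolation, RT-PCR with 6-FAM primer extension and HpaI digestion, then capillary electrophoresis fluorescence detection.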

[11] = ATG_M_19_CIS: Attagene CIS-FACTORIAL HepG2 Assay for M19 Transcription Factor (Internal Marker) (AID 2282939); settings: HepG2 Attagene CIS-FACTORIAL M19 internal marker reporter; actives raise or lower the signal
In short: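 HepG2 cells transiently transfected with cis-regulated multiple reporter transcription units were dosed for 24 h; reporter mRNA was quantified by RT-PCR, 6-FAM primer-extension labelling, HpaI digestion and capillary electrophoresis, with bidirectional fitting against DMSO baseline.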

[12] = ATG_Ets_CIS: Attagene CIS-FACTORIAL HepG2 Assay for human Erythroblast Transformation Specific (ETS) (AID 2282941); settings: HepG2 ETS cis-reporter transcription, actives raise or lower the signal
In short: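 HepG2 cells transfected with multiple cis-regulated reporter units measuring endogenous ETS-driven transcription, 24 h after dosing. Reporter mRNA quantified by RT-PCR with capillary electrophoresis; bidirectional fit relative to DMSO.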

[13] = molecular target: Hepatocyte nuclear factor 3-beta (Homo sapiens) (UniProt Q9Y261); test: ATG_FoxA2_CIS: Attagene CIS-FACTORIAL HepG2 Assay for human Forkhead box A2 (FOXA2) (AID 2282942); settings: HepG2 cis-reporter transcription factor activity, 24 h; actives raise or lower the signal
Hepatocyte nuclear factor 3-beta (Homo sapiens), sequence (Q9Y261 whole entry, looked up): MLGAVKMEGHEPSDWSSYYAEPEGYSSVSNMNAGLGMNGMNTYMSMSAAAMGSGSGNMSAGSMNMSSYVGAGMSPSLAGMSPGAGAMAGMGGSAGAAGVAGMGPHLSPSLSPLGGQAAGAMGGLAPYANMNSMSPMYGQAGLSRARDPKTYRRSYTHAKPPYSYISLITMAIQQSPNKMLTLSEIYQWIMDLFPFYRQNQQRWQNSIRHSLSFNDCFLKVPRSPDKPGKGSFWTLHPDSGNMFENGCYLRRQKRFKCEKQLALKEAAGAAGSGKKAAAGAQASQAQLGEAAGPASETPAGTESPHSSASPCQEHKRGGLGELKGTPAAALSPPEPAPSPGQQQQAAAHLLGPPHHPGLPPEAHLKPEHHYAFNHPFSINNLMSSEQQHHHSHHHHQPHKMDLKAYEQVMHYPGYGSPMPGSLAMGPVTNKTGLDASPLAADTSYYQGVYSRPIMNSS
In short: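 Measured: reporter mRNA induction or loss in HepG2 transiently carrying multiple cis-regulated reporter units, 24 h after dosing. Quantified by RT-PCR plus capillary electrophoresis, normalised to DMSO.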

[14] = ATG_FoxO_CIS: Attagene CIS-FACTORIAL HepG2 Assay for human Forkhead box O (FoxO) (AID 2282943); settings: HepG2 Attagene cis-reporter, FoxO element, mRNA; actives raise or lower the signal
In short: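 Values reflect reporter mRNA induction or loss in HepG2 cells 24 h post-dosing, fitted bidirectionally with DMSO as negative control and baseline. Detection used RT-PCR and fluorescence capillary electrophoresis.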

[15] = ATG_GATA_CIS: Attagene CIS-FACTORIAL HepG2 Assay for human GATA Binding Protein (AID 2282944); settings: HepG2 GATA cis-element reporter, Attagene multiplex mRNA; actives raise or lower the signal
In short: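 HepG2 cells transiently transfected with multiplexed cis-element reporter units reflecting endogenous transcription factor activity; reporter mRNA measured after 24 h dosing by RT-PCR, 6-FAM labeling, HpaI digestion and capillary electrophoresis. Bidirectional fitting versus DMSO baseline.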

[16] = ATG_GLI_CIS: Attagene CIS-FACTORIAL HepG2 Assay for human Zinc Finger Protein GLI1 (AID 2282945); settings: HepG2, Attagene cis-factorial reporter mRNA, GLI element; actives raise or lower the signal
In short: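 HepG2 cells transiently transfected with cis-promoter multiplexed reporter units report endogenous transcription factor activity. After 24 h chemical exposure, reporter mRNA was quantified by RT-PCR, 6-FAM labelling, HpaI digestion and capillary electrophoresis, with bidirectional fitting against DMSO.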

[17] = ATG_CMV_CIS: Attagene CIS-FACTORIAL HepG2 Assay for human CMV (Internal Marker) (AID 2282928); settings: HepG2 CMV promoter reporter, transcription factor profiling; actives raise or lower the signal;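 also: endpoint acts as a background internal control marker rather than a target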
In short: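 CMV internal-marker background readout in transiently transfected HepG2 cells bearing cis-regulated reporter units. Reporter mRNA is measured 24 h after dosing by RT-PCR and capillary electrophoresis, with bidirectional fitting against DMSO.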

[18] = ATG_ERE_CIS: Attagene CIS-FACTORIAL HepG2 Assay for Estrogen Response Element (ERE) (AID 2282940); settings: HepG2 ERE cis-reporter, Attagene RNA transcript; actives raise or lower the signal
In short: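 HepG2 cells transiently transfected with cis-promoter-driven multiplexed reporter transcription units report endogenous TF activity. After 24 h compound exposure, reporter mRNA is quantified by RT-PCR with capillary electrophoresis fluorescence; bidirectional fitting versus DMSO baseline.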

[19] = molecular target: Retinoic acid receptor alpha (Homo sapiens) (UniProt P10276); test: ATG_DR5_RAR_CIS: Attagene CIS-FACTORIAL HepG2 Assay for human Retinoic Acid Receptor Alpha (RARE), DR5 submotif (AID 2282934); settings: HepG2 Attagene cis-factorial RARE DR5 reporter, mRNA; actives raise or lower the signal
Retinoic acid receptor alpha (Homo sapiens), sequence (P10276 whole entry, looked up): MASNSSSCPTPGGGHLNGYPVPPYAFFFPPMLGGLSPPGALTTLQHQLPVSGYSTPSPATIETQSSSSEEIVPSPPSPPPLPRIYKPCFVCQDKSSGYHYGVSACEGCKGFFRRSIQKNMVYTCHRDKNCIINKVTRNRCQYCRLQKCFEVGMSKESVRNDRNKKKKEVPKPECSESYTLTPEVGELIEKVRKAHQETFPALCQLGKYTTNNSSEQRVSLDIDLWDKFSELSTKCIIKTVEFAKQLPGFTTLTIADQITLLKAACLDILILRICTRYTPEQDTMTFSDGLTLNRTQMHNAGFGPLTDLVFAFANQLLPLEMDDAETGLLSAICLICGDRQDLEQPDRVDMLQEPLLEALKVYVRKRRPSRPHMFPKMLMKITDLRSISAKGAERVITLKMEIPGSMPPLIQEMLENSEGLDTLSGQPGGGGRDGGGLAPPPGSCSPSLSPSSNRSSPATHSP
In short: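 Endpoint fitted in both directions relative to DMSO as negative control. It reflects DR5 cis-element reporter mRNA induction in transiently transfected HepG2 cells, measured 24 h after dosing through RT-PCR and fluorescent capillary electrophoresis.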

SMILES	outcome [1]	outcome [2]	AC50 [3]	outcome [4]	outcome [5]	outcome [6]	outcome [7]	outcome [8]	outcome [9]	outcome [10]	outcome [11]	outcome [12]	outcome [13]	outcome [14]	outcome [15]	outcome [16]	outcome [17]	outcome [3]	outcome [18]	outcome [19]
CC(=O)Nc1ccccc1O	inactive	inactive	20.7 µM (active)	inactive	inactive	inactive	inactive	inactive	inactive	inactive	inactive	inactive	inactive	inactive	inactive	inactive	–	–	–	–
CC(=O)Nc1ccc(CC(=O)O)cc1	inactive	–	–	inactive	inactive	inactive	inactive	inactive	inactive	inactive	inactive	–	inactive	inactive	–	inactive	inactive	inactive	–	–
CCCCN	inactive	inactive	–	inactive	inactive	inactive	inactive	inactive	inactive	–	inactive	inactive	inactive	inactive	inactive	inactive	inactive	inactive	inactive	–
CCOc1ccccc1OCC	inactive	inactive	–	inactive	inactive	inactive	inactive	inactive	inactive	inactive	inactive	–	inactive	inactive	inactive	inactive	–	inactive	–	–
CC[C@]12CCCN3CCc4c(n(c5ccccc45)[C@@](O)(C(=O)OC)C1)[C@@H]32	inactive	–	–	inactive	inactive	inactive	inactive	inactive	inactive	inactive	inactive	inactive	inactive	inactive	inactive	inactive	inactive	inactive	–	inactive
Cc1ccc2n[nH]nc2c1	inactive	inactive	–	inactive	inactive	–	inactive	–	inactive	–	inactive	inactive	inactive	inactive	inactive	inactive	inactive	–	–	–
O=S(=O)(O)c1cccc2c(S(=O)(=O)O)cccc12	inactive	inactive	–	inactive	inactive	inactive	inactive	inactive	inactive	–	inactive	inactive	inactive	inactive	inactive	inactive	–	–	–	inactive
CC(=O)[O][Al][O]C(C)=O	inactive	inactive	–	inactive	inactive	inactive	inactive	–	inactive	inactive	inactive	inactive	inactive	inactive	inactive	inactive	inactive	inactive	inactive	–
CCCCC(CC)COCCC#N (stereo not drawn)	inactive	–	–	inactive	inactive	inactive	inactive	inactive	inactive	inactive	inactive	inactive	inactive	inactive	inactive	inactive	–	–	–	–
